Measurements reported in PubChem BioAssay (NCATS).
Where “and” joins values, the source holds several entries; their conditions need not be identical. Identical values can stand only once. Inconclusive results are not listed.

Assay: qHTS Assay for Lipid Storage Modulators (AID 1519)
Conditions: Drosophila S3 cells, BODIPY lipid droplet/cell ratio, laser cytometry; measured here: cell count channel max response; cells loaded with oleic acid
In short: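 Cells seeded at 5,000 per well were treated with compounds over a concentration series and loaded with oleic acid (400 uM, as added). Lipid droplet fluorescence (488 nm excitation, 500-530 nm channel) was read by laser-scanning cytometry and normalized to 20 uM Triacsin C.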

| Compound | max response |
| --- | --- |
| O=c1[nH]c2cc(Cl)c(Cl)cc2[nH]c1=O | -49.2% |
| Oc1c(Br)cc(Br)c2cccnc12 | 0.383% |
| O=C(O)Cc1ccc(-c2ccccc2)cc1 | -7.71% |
| COc1cc(NC(C)CCCN)c2ncccc2c1 (configuration not stated) | 14.8% |
| N[C@H](CCCP(=O)(O)O)C(=O)O | -9.86% and -13.3% |
| Nc1ccc(O)c(C(=O)O)c1 | -4.23% |
| CCCCCCCCCCCCCCCCCCNC(=O)OCC(COP(=O)([O-])OCC[n+]1ccsc1)OC (configuration not stated) | -16.2% |
| Cc1c(Nc2ncccc2C(=O)O)cccc1C(F)(F)F | -9.98% |
| O=c1cc(-c2ccccc2)oc2c(O)c(O)ccc12 | -10.5% |
| CCCCCCCCCCCCCCCCCC(=O)NCC(COP(=O)([O-])OCC[N+](C)(C)C)OCC (configuration not stated) | 15.1% |
| O=C(O)CCCC[C@@H]1CCSS1 | -26.8% |
| CC(C)NC[C@H](O)COc1cccc2[nH]ccc12 | -1.16% |
| CCCSc1ccc2nc(NC(=O)OC)[nH]c2c1 | -8.08% and -12.8% |
| Oc1ccccc1O | -20.2% |
| O=S(=O)(c1cccc2c(I)cccc12)N1CCCNCC1 | -8.25% |
| CCCCCCCC/C=C\CCCCCCCC(=O)NCCO | 18.9% |
| COc1cc(OC)c(/C=C2/C(=O)Nc3ccccc32)c(OC)c1 | 30.4% |
| NCCCS(=O)(=O)O | 17.3% |

| Compound | max response |
| --- | --- |
| CCCN(CC1CC1)c1nc(C)nc(Nc2c(Cl)cc(Cl)cc2Cl)c1Cl | -15.8% |
| O=C(/C=C/c1ccc(O)c(O)c1)OCCc1ccccc1 | -15.3% and -76.7% |
| Nc1nc(Cl)nc2c1ncn2[C@@H]1O[C@H](CO)[C@@H](O)[C@H]1O | 7.07% |
| S=c1[nH]c2ccccc2s1 | 14.4% |
| CN(C)c1ccc(/C=C2\C(=O)Nc3ccccc32)cc1 | -28.2% |
| S=C(S)OC1CC2CC1C1CCCC21 (configuration not stated) | -18.8% |
| CCCCCCCCCCCCCCCC(=O)NCC(COP(=O)([O-])OCC[N+](C)(C)C)OCC (configuration not stated) | -22.8% |
| O=C(OCc1ccccc1)c1ccccc1 | -2.84% |
| C[C@@H](CN1CCC(Cc2ccccc2)CC1)[C@@H](O)c1ccc(O)cc1 | 15.4% |
| N=C(N)N | 15.8% |
| CCN1/C(=C/C(C)=O)Sc2ccc(OC)cc21 | -21.8% |
| Cc1c(N)c(=O)n(-c2ccccc2)n1C | 3.27% and 4.31% |
| O=C1NC(O)=NC1(c1ccccc1)c1ccccc1 | -13.9% |
| O=C(c1cc(O)c(O)c([N+](=O)[O-])c1)c1ccccc1F | -12% |
| O=c1[nH]c2ccccc2n1CCCN1CCN(C(c2ccccc2)c2ccccc2)CC1 | 44.5% |
| CCCCCCCCCCCCCCCC(=O)OC(CC(=O)O)C[N+](C)(C)C (configuration not stated) | 29% |
| O=C1CN(/N=C/c2ccc([N+](=O)[O-])o2)C(=O)N1 | 3.43% |
| O=C(Nc1cccc(C(=O)Nc2ccc(S(=O)(=O)O)c3cc(S(=O)(=O)O)cc(S(=O)(=O)O)c23)c1)Nc1cccc(C(=O)Nc2ccc(S(=O)(=O)O)c3cc(S(=O)(=O)O)cc(S(=O)(=O)O)c23)c1 | -8.67% |

Same assay, conditions: Drosophila S3 cells, BODIPY lipid droplet/cell ratio, laser cytometry; measured here: lipid channel max response; cells loaded with oleic acid

| Compound | max response |
| --- | --- |
| O=c1[nH]c2cc(Cl)c(Cl)cc2[nH]c1=O | -51.3% |
| Oc1c(Br)cc(Br)c2cccnc12 | 3.22% |
| O=C(O)Cc1ccc(-c2ccccc2)cc1 | -5.4% |
| COc1cc(NC(C)CCCN)c2ncccc2c1 (configuration not stated) | 28.1% |
| N[C@H](CCCP(=O)(O)O)C(=O)O | -5.72% and -16.1% |
| Nc1ccc(O)c(C(=O)O)c1 | -4.44% |
| CCCCCCCCCCCCCCCCCCNC(=O)OCC(COP(=O)([O-])OCC[n+]1ccsc1)OC (configuration not stated) | -15% |
| Cc1c(Nc2ncccc2C(=O)O)cccc1C(F)(F)F | -11.1% |
| O=c1cc(-c2ccccc2)oc2c(O)c(O)ccc12 | -5.87% |
| CCCCCCCCCCCCCCCCCC(=O)NCC(COP(=O)([O-])OCC[N+](C)(C)C)OCC (configuration not stated) | 12.1% |
| O=C(O)CCCC[C@@H]1CCSS1 | -29% |
| CC(C)NC[C@H](O)COc1cccc2[nH]ccc12 | -1.16% |
| CCCSc1ccc2nc(NC(=O)OC)[nH]c2c1 | -10.3% and -11.2% |
| Oc1ccccc1O | -25.6% |
| O=S(=O)(c1cccc2c(I)cccc12)N1CCCNCC1 | -5.07% |
| CCCCCCCC/C=C\CCCCCCCC(=O)NCCO | 20.6% |
| COc1cc(OC)c(/C=C2/C(=O)Nc3ccccc32)c(OC)c1 | 28.6% |
| NCCCS(=O)(=O)O | 22.8% |

| Compound | max response |
| --- | --- |
| CCCN(CC1CC1)c1nc(C)nc(Nc2c(Cl)cc(Cl)cc2Cl)c1Cl | -15.8% |
| O=C(/C=C/c1ccc(O)c(O)c1)OCCc1ccccc1 | -17.2% and -81.3% |
| Nc1nc(Cl)nc2c1ncn2[C@@H]1O[C@H](CO)[C@@H](O)[C@H]1O | 14% |
| S=c1[nH]c2ccccc2s1 | 29.5% |
| CN(C)c1ccc(/C=C2\C(=O)Nc3ccccc32)cc1 | -23.7% |
| S=C(S)OC1CC2CC1C1CCCC21 (configuration not stated) | -14.9% |
| CCCCCCCCCCCCCCCC(=O)NCC(COP(=O)([O-])OCC[N+](C)(C)C)OCC (configuration not stated) | -25% |
| O=C(OCc1ccccc1)c1ccccc1 | 6.88% |
| C[C@@H](CN1CCC(Cc2ccccc2)CC1)[C@@H](O)c1ccc(O)cc1 | 14.5% |
| N=C(N)N | 23.8% |
| CCN1/C(=C/C(C)=O)Sc2ccc(OC)cc21 | -21.7% |
| Cc1c(N)c(=O)n(-c2ccccc2)n1C | 6.06% and 9.92% |
| O=C1NC(O)=NC1(c1ccccc1)c1ccccc1 | -13.3% |
| O=C(c1cc(O)c(O)c([N+](=O)[O-])c1)c1ccccc1F | -15.8% |
| O=c1[nH]c2ccccc2n1CCCN1CCN(C(c2ccccc2)c2ccccc2)CC1 | 44% |
| CCCCCCCCCCCCCCCC(=O)OC(CC(=O)O)C[N+](C)(C)C (configuration not stated) | 25.7% |
| O=C1CN(/N=C/c2ccc([N+](=O)[O-])o2)C(=O)N1 | 14.3% |
| O=C(Nc1cccc(C(=O)Nc2ccc(S(=O)(=O)O)c3cc(S(=O)(=O)O)cc(S(=O)(=O)O)c23)c1)Nc1cccc(C(=O)Nc2ccc(S(=O)(=O)O)c3cc(S(=O)(=O)O)cc(S(=O)(=O)O)c23)c1 | -6.27% |
